Screening results deposited in PubChem by National Center for Advancing Translational Sciences (NCATS).
Hits are enriched below; roughly 10% of the tested compounds scored in any of these assays.
MmCpn inh = M. maripaludis TRiC chaperonin inhibition; purified Mm-Cpn ATPase, ADP Transcreener TR-FRET; Potency, µM (top dose mostly 76.9 µM), for inactives: at the highest dose activity, negative = inhibition, usual class: inhibitors; actives 0.031% (n = 330,000); AID 504842; also: potency is read from the fitted curve at half-maximal effect; nearly all actives have a fitted effect of over 80% in size
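TR-FRET (320 nm excitation; 590 and 665 nm emission) reports ADP made from 10 uM ATP by 25 nM enzyme; compounds were preincubated 10 min, reaction run 30 min, both at 37°C.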
G9a inh = G9a (human) methyltransferase inhibition; Q96KQ7; Potency, µM (titrated, usually from 102 µM), for inactives: at the top dose activity, negative = inhibition, actives largely listed as inhibitors; actives 8.8% (n = 350,000); AID 504332; G9a H3K9 monomethylation, AlphaScreen, 2 h; also: potency is read from the fitted curve at half-maximal effect; nearly all actives have a fitted effect of over 75% in size
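Enzyme 20 nM + cpd, 15 min RT; add b-H3K9 pep 500 nM / SAM 20 uM; 2 h RT; anti-H3K9me1 Ab 0.5 ug/mL + SA donor / anti-rabbit acceptor beads 20 ug/mL each, 10 min; AlphaScreen read.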
Sfp PPTase inh = blocks B. subtilis Sfp PPTase activity | Q9F4F7 | Biochemical Sfp PPTase activity, qHTS | Potency, µM, for the others: largest response in the series, negative = inhibition, hits mostly inhibitors | actives 3.5% (n = 310,000);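 also: the enzyme is Sfp with the accession as filed and its product quenches rhodamine fluorescence; potency is read from the fitted curve at half-maximal effect; 0% = enzyme reaction without inhibitor and -100% = no enzyme wells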
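With Hepes-Na pH 7.6 buffer containing 10 mM MgCl2, Sfp (15 nM) modified BHQ-2-YbbR (12.5 uM) using rhodamine-CoA (5 uM). Two reads 30 minutes apart at 525/598 nm yielded each well's rate.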
PLK1 PBD block = inhibitors of human PLK1 polo-box domain binding; P53350; Plk1 PBD binding of FITC phosphopeptide, fluorescence polarization; Potency, µM, for the others: max response, negative = inhibition, hits mostly inhibitors; actives 2.8% (n = 360,000); also: potency is read from the fitted curve at half-maximal effect; series mostly up to about 57 µM; nearly all actives have a fitted effect of over 65% in size
VDR inhibitor = blocks the human vitamin D receptor; VDR-SRC2-3 peptide fluorescence polarization, 2 h; AID 504847; P11473; Potency, µM, inactives show max response, negative = inhibition, most hits filed as inhibitors; actives 0.93% (n = 400,000); also: potency is read from the fitted curve at half-maximal effect
Target sequence (P11473 whole entry, looked up): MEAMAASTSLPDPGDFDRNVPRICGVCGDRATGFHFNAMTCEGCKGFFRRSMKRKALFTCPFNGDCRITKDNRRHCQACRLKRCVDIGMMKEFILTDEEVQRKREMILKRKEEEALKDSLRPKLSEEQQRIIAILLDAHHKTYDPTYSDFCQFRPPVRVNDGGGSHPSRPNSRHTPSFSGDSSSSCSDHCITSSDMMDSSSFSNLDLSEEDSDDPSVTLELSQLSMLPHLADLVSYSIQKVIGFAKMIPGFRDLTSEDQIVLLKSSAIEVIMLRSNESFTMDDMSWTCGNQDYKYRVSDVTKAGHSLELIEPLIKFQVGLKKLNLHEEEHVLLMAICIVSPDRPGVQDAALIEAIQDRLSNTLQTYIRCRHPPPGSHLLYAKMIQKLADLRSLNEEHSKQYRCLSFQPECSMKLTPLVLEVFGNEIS
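Signal is fluorescence polarization, reporting how far test compounds block the interaction of VDR with the SRC2-3 coregulator peptide after a 2 h room-temperature incubation.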
CCT chaperon mod = changes cytosolic chaperonin activity. purified chaperonin ATPase assay, HTRF ADP detection, 30 min. activity change, % (concentration not given with the values), hits read low. actives 0.3% (n = 360,000); in the data active = activity change below about -30%
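Nucleotide hydrolysis assay: TRiC at 20–40 nM final (set by batch activity) with 10 uM ATP, 30 min at 37 °C, in presence of 76 uM compound. Detection by competitive ADP HTRF, 30 min ambient.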
Numbers without * were called inactive; ? = inconclusive; · = not tested or not shown; [ ] = another dose, or the depositor's remark. Unless noted, calls follow the shape of the dose curve; as a rule, active = well fitted curve in the direction sought with a large enough effect; inconclusive = small, poorly fitted or top-dose-only effect, or another doubt; inactive = no such curve, though single readings can be large; an effect the other way counts as inactive or inconclusive. Unless noted, % is scaled to controls: 0 for no effect and ±100 for the full control effect.

SMILES | MmCpn inh | G9a inh | Sfp PPTase inh | PLK1 PBD block | VDR inhibitor | CCT chaperon mod
COc1ccc(/C=C/C=N/NC(=O)COc2ccc(OC)cc2)cc1 | -2% | 4%[59 µM] | 4% | -13% | -3% | -1
O=C(c1ccco1)n1nc(-c2ccccc2)nc1NCc1ccccc1Cl | · | 4%[59 µM] | · | · | ? | ·
Cc1ccc(C)c(N2CCN(S(=O)(=O)c3cn(C)c(C)n3)CC2)c1 | · | 3%[59 µM] | · | · | 0% | ·
N#C/C(C(=O)c1ccccc1)=C1/SC=C(N)N1c1ccccc1 | -8% | ? | 35µM* | · | · | ·
O=C(c1ccccc1)c1ccc(OCCCN2CCCCC2)cc1 | 0% | 8.9µM* | ? | -10% | 0% | 0
O=C(Nc1ccc(F)cc1F)c1noc2c1CCc1ccccc1-2 | · | -2%[59 µM] | · | · | -5% | ·
Fc1ccc(CNCc2ccccc2Cl)cc1 | -4% | 2.8µM* | -21% | 4% | 9% | 0
COCC(=O)Oc1c(Sc2ccccc2[N+](=O)[O-])c(C)nn1C(C)(C)C | -1% | 22µM* | ? | 12µM* | -22% | -2
O=S(=O)(Nc1ccn(-c2ccccc2)n1)c1ccc(Br)cc1 | 1% | 14µM* | -14% | -14% | -1% | -1
COc1ccc(Cl)c2c1[nH]c1nc(SCc3ccccn3)nnc12 | 0% | 2µM* | 19% | -9% | 18% | 1
COc1cccc(-c2nnc3sc(CN4CCCCC4)cn23)c1 | · | 13µM* | · | · | 13% | ·
CN1CCc2c(sc3nc(NN)n(Cc4ccccc4)c(=O)c23)C1 | 1% | 45µM* | -17% | -4% | -7% | 0
CCOC(=O)N1CCC(N2Cc3cccc(C(=O)Nc4ccc(N(CC)CC)cc4C)c3C2=O)CC1 | -1% | 10µM* | -3% | -5% | -4% | 0
Cc1ccc(-n2nc3c(N4CCC(C(=O)NC(C)c5ccccc5)CC4)nnc(C)c3c2C)cc1 (configuration not stated) | · | -13%[59 µM] | · | · | 4% | ·
Cc1ccc(NC(=O)C(=O)NCC(c2cccnc2)N2CCN(Cc3ccccc3)CC2)cc1C (configuration not stated) | · | -3%[59 µM] | · | · | 9% | ·
COc1ccc(NC(=O)Cn2c(=O)n(CC3CCCO3)c(=O)c3ccccc32)cc1 (configuration not stated) | · | -5%[59 µM] | · | · | -2% | ·
Cc1ccc(C(=O)COC(=O)CCC(=O)Nc2ccc(Oc3ccccc3)cc2)cc1 | · | -1%[59 µM] | · | · | -1% | ·
Cc1cc(=O)n(Cc2cccc(F)c2)c2c1c(C)nn2-c1cccc(F)c1 | · | 40%[59 µM] | · | · | -11% | ·
Cc1ccc(S(=O)(=O)NNC(=O)c2cccs2)c(C)c1 | -1% | -3%[59 µM] | 13% | 2% | 3% | -1
COc1cc2[nH]c(=S)nc(Nc3ccc(NC(C)=O)cc3)c2cc1OC | -2% | -1% | 10% | 30µM* | ? | 0
C=CCNC(=S)Nc1cccc(NC(=S)NCC=C)c1 | 1% | 4% | 5% | -2% | -4% | 1
Cc1cc(NCc2ccccc2)nc(-c2ccccc2O)n1 | -4% | 116%[59 µM] | -4% | 0% | 6% | 0
Cc1cccn2c(=O)c(C(=O)NCCc3ccccc3)cnc12 | · | 9%[59 µM] | · | · | 0% | ·
Cn1cc(CC(=O)NCCCN2CCCC2)c2ccccc21 | 1% | 56µM* | 11% | -15% | 12% | -1
O=C(Nc1ccc(Cl)c(Cl)c1)c1ccc(Cl)c(Cl)c1 | -21% | 20% | 2% | -5% | -11% | 0
CC(=O)c1c(C)nc2ccc(Br)cc2c1C(=O)O | 1% | ? | 22% | 0% | -12% | -1
CCOc1ccc(-c2nnn(CCC#N)n2)cc1OC | 1% | · | 12% | 19µM* | ? | -3
O=C(CCN1C(=O)/C(=C/C=C/c2ccccc2)SC1=S)Nc1nccs1 | -2% | 5% | -3% | -11% | 11% | 1
COc1ccc(CCNc2ncnc3c2nnn3C)cc1OC | · | -3%[59 µM] | · | · | 15% | ·
CCC(NC(=O)OCc1ccccc1)C(=O)Oc1ccc2ccc(=O)oc2c1 (configuration not stated) | -13% | 8%[0.501 µM] | -11% | 30µM* | ? | 1
